KCNH2 WT inh = inhibitors of human wildtype KCNH2 potassium channel. activity change, % at 1.84 µM. Q12809. AID 720551. U2OS, BacMam KCNH2, thallium flux FluxOr; stronger effect = lower value. actives 0.37% (n = 340,000);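 active = maximum activity change below -70%; inconclusive = maximum activity change between -70% and -50%; inactive = maximum activity change above -50%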; note: % is set by controls: 0 for no effect and ±100 for the full control effect
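U2OS cells were transduced with wild-type KCNH2 virus (2.03 x 10^8 / mL) for 4 h at room temperature, then cultured overnight at 37 C. Thallium flux was read with FluxOr dye. Rate constants were normalized to DMSO controls.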
ClpP mod = qHTS Assay for Activators of ClpP; ATP-dependent Clp protease proteolytic subunit (Bacillus subtilis (strain 168)), P80244; purified B. subtilis ClpP, FRET peptide cleavage, 20 min; Potency, µM (top dose mostly 57.5 µM), without a hit: at the top dose activity change, negative = active; actives 1.9% (n = 340,000); AID 651965, 2013; active = well fitted falling curve with a large enough effect; inconclusive = small, poorly fitted or top-dose-only effect; inactive = no such curve, though single readings can be large or run the other way; note: potency is the fitted concentration of half-maximal effect; the source files actives as falling curves though it sought activators and does not explain the sign; nearly all actives have a fitted effect of over 65% in size
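ClpP 10 microg/mL final, pH 8 Tris/KCl buffer with BSA, glycerol, Tween-20; compound pinned in; FRET-FV substrate; RT 20 min; Ex320/Em430; ΔFRET vs ADEP 5.8 microM, DMSO, no enzyme.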
KCNH2 3.1 inh = blocks the human KCNH2 3.1 channel isoform. U2OS KCNH2 3.1, thallium flux FluxOr; stronger effect = lower value. activity change, % (tested at about 1.8 µM). actives 0.95% (n = 340,000). AID 720553;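 active = maximum activity change below -70%; inconclusive = maximum activity change from -70% to -50%; inactive = maximum activity change above -50%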;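 note: thallium influx rate constant from kinetic fluorescence after stimulation buffer; % is set by controls: 0 for no effect and ±100 for the full control effect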
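Steps: virus added to U2OS suspension (4 h, RT, dark); medium with 10% FBS added, cells plated, 37 C overnight; FluxOr/Red40 loading buffer 45 min RT; stimulation buffer, 2 min kinetic read; rate constant normalized.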
LDHA inh = inhibitors of human lactate dehydrogenase A; P00338; purified LDHA, NADH/diaphorase-resazurin fluorescence; stronger effect = lower value; activity change, % (values are at about 110 or 230 µM); actives 0.15% (n = 480,000); AID 1347041; in the data active = activity change below about -30%; inconclusive = mostly about -25% to -30%;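 note: plate controls were DMSO wells for no effect and wells without enzyme for full effect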
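Resorufin fluorescence (ex540/em590), read at 0 and 20 min after diaphorase/resazurin addition, reports the NADH left after a 5 min room-temperature reaction of 2 nM human LDH5 with 0.06 mM NADH and 0.2 mM pyruvate.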
Chronic BCR inh = inhibitors of chronic active B-cell receptor signaling | actives 0.05% (n = 340,000) | Potency, µM (titrated, usually from 46.1 µM), for inactives: at the top dose activity change, negative = inhibition, actives largely listed as inhibitors | ABC-DLBCL IkBa-CBG/CBR reporter, luminescence ratio, 4 h | AID 493014; active = well fitted inhibition curve with a large enough effect in the signal ratio, with a control signal flat, not every such curve was filed as active; inconclusive = small, poorly fitted or top-dose-only effect, or effect the other way, or a change in a side signal; the % refers to the signal ratio;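 note: potency is the fitted concentration of half-maximal effect; plate controls were basal doxycycline-induced cells for no effect and cells given 10 µM MG132 for full effect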
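TMD8 ABC-DLBCL cells carrying doxycycline-inducible green luciferase fused to IkappaBalpha plus unfused red luciferase were exposed to compounds (up to 46 uM) for 4 hrs at 37C. Activity came from the overlap-corrected green/red luminescence ratio.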
ALOX12 inh = blocks human arachidonate 12S-lipoxygenase; P18054; purified 12hLO, xylenol orange hydroperoxide absorbance; AID 1671190; actives 1.1% (n = 580,000); Potency, µM (titrated, usually from 108 µM), for the others: at the top dose activity change, negative = inhibition, usual class: inhibitors; active = well fitted inhibition curve with a large enough effect; inconclusive = small, poorly fitted or top-dose-only effect, or another doubt; inactive = no such curve, though single readings can be large or run the other way; note: potency is the fitted concentration of half-maximal effect; % is set by controls: 0 for no effect and ±100 for the full control effect
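Hydroperoxide product was detected by ferrous iron/xylenol orange as the 573 to 405 nm absorbance ratio. Arachidonic acid at 40 uM (final) was turned over for 30 min at room temperature by 150 nM human 12hLO, pH 7.0 Hepes buffer, after 15 min compound preincubation.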
Numbers without * were called inactive; ? = inconclusive; . = no result given; ! = repeats disagree. Hits are enriched below; roughly 3% of the tested compounds scored in any of these assays.

SMILES	KCNH2 WT inh	ClpP mod	KCNH2 3.1 inh	LDHA inh	Chronic BCR inh	ALOX12 inh
O=C1NC[C@H](Cc2ccccc2)N(CC2CCN(CCc3ccccc3)CC2)C1=O	7	-1%	-8	-2	.	-6%
CSc1ccccc1NC(=O)/C=C/c1ccc(F)cc1	.	.	.	-2	.	4%
Cn1c(COc2ccc3c(c2)CCCC3)nnc1SCC(=O)N1CCN(c2ccccc2)CC1	.	.	.	2	.	?
CC(C)c1cccc(O)c(=O)c1	-1	-3%	2	9	0%	14µM*!
S=c1[nH]nc(Nc2ccccc2Cl)s1	9	.	8	-10	?	32µM*
COCC(=O)NC1CCC12CCN(C(=O)C(C)C)CC2 (stereo not drawn)	.	.	.	.	.	10%
COc1ccccc1OCC(=O)Nc1nc(C)c(C)s1	18	.	-75*	-8	?	1%
OC(COC(c1ccc(F)cc1)c1ccc(F)cc1)CN1CCCC1 (stereo not drawn)	-22	1%	-83*	?	-3%	?
O=C(c1ccc(F)cc1)[C@@H]1[C@H]2C(=O)[C@@H]3OC[C@@H](O3)[C@@H]12	.	.	.	7	.	65%
CCCCN1C(=O)C2(/C(=C(\O)c3ccc(OC)c(C)c3)C(=O)C(=O)N2CCOC)c2ccccc21 (stereo not drawn)	.	.	.	11	.	36%
COCCN1CCC(C(=O)Nc2cccc(NC(=O)Cc3ccccc3)c2)C1 (stereo not drawn)	.	.	.	.	.	50%
FC(F)(F)c1ccc(/C=N/Nc2ccc(Cl)cc2)cc1	.	.	.	-1	.	7.1µM*
Cc1oc2cc(O)ccc2c(=O)c1-c1cnn(-c2ccccc2)c1	12	32µM*	-12	-12	-6%	-7%
O=C(c1ccccc1-c1nc2ccccc2[nH]1)N1CCCCC1	1	28µM*	-13	-4	-2%	0%
Cc1cccc(Cn2c(N3CCN(Cc4ccccc4)CC3)nc3c2c(=O)[nH]c(=O)n3C)c1	.	.	.	-11	.	-23%
Cc1ccc(NC(=O)CSc2nnc(-c3ccncc3)s2)cc1	4	.	0	-2	-15%	-9%
COc1cc2c(cc1OC)-c1nnc(-c3ccco3)n1C1(CCCC1)C2	8	32µM*	7	-3	3%	0%
CCN(CC)c1nc(N)c2c(N)n(-c3ccccc3C)c(=S)c(C#N)c2c1C#N	3	3%	-2	7	?	0%
COC(=O)c1ccc2c(=O)[nH]c(CCl)nc2c1	9	.	5	4	-3%	-12%
COc1ccc(-c2nn(-c3ccccc3)cc2/C=N/NC(=S)NC(C)C)cc1OC	-4	-12%	-31	-5	?	35µM*
CCN1CCc2c(sc3c2c(NCc2ccco2)nc2nnnn23)C1	-8	13µM*	-31	2	3%	1%
O/N=C(\c1ccc(O)cc1O)c1ccccc1F	.	.	.	-31*	.	?
COc1ccc(NC(=O)Nc2sc(NS(=O)(=O)c3ccccc3)nc2C)cc1	-1	.	-7	-5	-1%	22µM*
Nc1ccc2nc(-c3ccc(N)c(Cl)c3)[nH]c2c1	3	3.5µM*	-7	4	?	11%
Cc1ccc(C(=O)NNCC(=O)Nc2ccc(Cl)cc2F)cc1	-14	-1%	-4	-17	-6%	16µM*
SMILES	KCNH2 WT inh	ClpP mod	KCNH2 3.1 inh	LDHA inh	Chronic BCR inh	ALOX12 inh
CC(C)C[C@@H](CN1CCCC1CN1C(=S)NC[C@@H]1Cc1ccccc1)N1C[C@H](Cc2ccccc2)N(CC2CCCCCC2)C1=S (stereo partly drawn)	.	0%	.	-2	.	35µM*
COC(=O)c1cc2c(ccn2-c2ccc(F)cc2)n1CC(=O)C(C)(C)C	.	25µM*	-3	-11	10%	60%
CC(Sc1nnc(C2CC2)n1Cc1ccco1)C(=O)Nc1ccnn1C(C)C (stereo not drawn)	.	.	.	-6	.	-9%
O=C(c1nn(Cc2ccccc2)c(=O)c2ccccc12)N1CCN(C(=O)C2CC2)CC1	.	.	.	-12	.	29%
COc1ccc(CN2CCN(CCSc3ccc(C)cc3)CC2)c(OC)c1OC	52	0%	-77*	-37*	-5%	?
Cc1ccoc1C(=O)OCc1ccccc1C#N	.	.	.	1	.	-3%
Cc1cccn2c(=O)c3cc(C#N)c(=N)n(CCN4CCOCC4)c3nc12	-6	16µM*	10	-6	?	.

Compound activity: PubChem BioAssay, National Center for Advancing Translational Sciences (NCATS)
